Source: PubChem BioAssay (EPA / NIEHS)
“And” between values parts separate entries of the source, which are not always exact repeats. Equal entries are not always repeated. Records with an inconclusive call do not appear. The source made the active and inactive calls. How the source made its calls: active means hit-call score of the fitted dose curve at least 0.9, where 1 is the maximum; inconclusive means response in the unintended direction; inactive means score below 0.9.

Experiments:
[1] = target: human Thromboxane A2 Receptor (TXA2), TBXA2R (gene 6915) (UniProt P21731); assay: NVS_GPCR_hTXA2: NovaScreen (NVS) G Protein-Coupled Receptor Assay for human Thromboxane A2 Receptor (TXA2) (AID 2283282);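 further: actives reduce bound radioligand signal relative to DMSO baseline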
Method in brief: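 Screening ran at 25 uM in duplicate, with concentration series for confirmed actives. Each test measures radioligand binding to human platelet protein after 1 h, cell-free, using filter-based scintillation detection of signal loss relative to DMSO.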

[2] = target: human Opioid Receptor Mu (Opiate Mu), OPRM1 (gene 4988) (UniProt P35372); assay: NVS_GPCR_hOpiate_mu: NovaScreen (NVS) G Protein-Coupled Receptor Assay for human Opioid Receptor Mu (Opiate Mu) (AID 2283290);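 further: hits lower bound tracer signal versus DMSO meaning displacement of the ligand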
Method in brief: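 Here, radioligand binding to CHO-extracted receptor was measured after 2.5 h using filter-based scintillation detection. Initial single-concentration screening used 25 uM in duplicate with plate controls; confirmed actives went to concentration-response testing.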

[3] = target: rat Serotonin, 5-Hydroxytryptamine Receptor 1 (5HT1), Non-Selective Binding, Htr1a (gene 24473) (UniProt P19327); assay: NVS_GPCR_r5HT1_NonSelective: NovaScreen (NVS) G Protein-Coupled Receptor Assay for rat Serotonin, 5-Hydroxytryptamine Receptor 1 (5HT1), Non-Selective Binding (AID 2283286)
Method in brief: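 Binding of a radioligand to rat cortex membranes is read by filtration and scintillation counting after 1 h. Compounds were screened at 25 uM in duplicate. Actives were then titrated to a top of 50 uM. DMSO is the baseline.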

[4] = target: rat Adrenergic, Alpha 1, Non-selective Receptor (Adra1), Adra1a (gene 29412) (UniProt P43140); assay: NVS_GPCR_rAdra1_NonSelective: NovaScreen (NVS) G Protein-Coupled Receptor Assay for rat Adrenergic, Alpha 1, Non-selective Receptor (Adra1) (AID 2283289)
Method in brief: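 Chemicals first screened in duplicate at 25 uM, then actives tested in concentration series up to 50 uM. Binding measured as displacement of radioligand from rat forebrain membrane receptors, 1 h, filtration with scintillation readout; DMSO baseline.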

[5] = target: guinea pig Bradykinin Receptor B2 (BK2), BDKRB2 (gene 100135486) (UniProt O70526); assay: NVS_GPCR_gBK2: NovaScreen (NVS) G Protein-Coupled Receptor Assay for guinea pig Bradykinin Receptor B2 (BK2) (AID 2283292)
Method in brief: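 Guinea pig ileum membrane preparation incubated 1 h with radioligand and test chemical; bound counts measured after filtration. Primary duplicate screening at 25 uM, then singleton concentration series with a 50 uM top dose; DMSO as baseline.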

[6] = target: human Orphanin, Opioid Related Nociceptin Receptor 1 (ORL1), OPRL1 (gene 4987) (UniProt P41146); assay: NVS_GPCR_hORL1: NovaScreen (NVS) G Protein-Coupled Receptor Assay for human Orphanin, Opioid Related Nociceptin Receptor 1 (ORL1) (AID 2283283)
Method in brief: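 Cell-free binding using HEK293-derived receptor protein: radioligand displacement measured by filter scintillation 1 hour after dosing. Primary testing at 25 uM in duplicate, followed by singleton concentration series up to 50 uM; DMSO served as negative control.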

[7] = target: mouse Cholecystokinin, CCK1 Receptor (CCKA), Cckar (gene 12425) (UniProt O08786); assay: NVS_GPCR_mCCKAPeripheral: NovaScreen (NVS) G Protein-Coupled Receptor Assay for mouse Cholecystokinin, CCK1 Receptor (CCKA) (AID 2283285)
Method in brief: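 Chemicals were first screened in duplicate at 25 uM, with those meeting threshold (e.g., 30% inhibition) retested in singleton concentration series to 50 uM maximum. Binding of radioligand to mouse pancreatic membranes was read after 2 h by filtration and scintillation counting.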

[8] = system: rabbit Platelet Activating Factor Receptor (PAF), gene 100354046; assay: NVS_GPCR_rabPAF: NovaScreen (NVS) G Protein-Coupled Receptor Assay for rabbit Platelet Activating Factor Receptor (PAF) (AID 2283287)
Method in brief: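 Rabbit platelet membrane preparation; radioligand displacement read by filter-based scintillation counting 1 h after dosing, loss of signal versus DMSO. Primary screen in duplicate at 25 uM, actives followed up in concentration series.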

[9] = target: mouse Cholecystokinin, CCK2 Receptor (CCKB), Cckbr (gene 12426) (UniProt P56481); assay: NVS_GPCR_mCKKBCentral: NovaScreen (NVS) G Protein-Coupled Receptor Assay for mouse Cholecystokinin, CCK2 Receptor (CCKB) (AID 2283293)
Method in brief: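 Mouse forebrain membrane preparation incubated 2 h with chemical and radioligand; bound radioactivity counted after filtration. Single-concentration duplicate screen at 25 uM, then concentration series to 50 uM max for hits, DMSO as baseline.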

[10] = target: guinea pig Serotonin, 5-Hydroxytryptamine Receptor 4 (5HT4), HTR4 (gene 100135548) (UniProt O70528); assay: NVS_GPCR_g5HT4: NovaScreen (NVS) G Protein-Coupled Receptor Assay for guinea pig Serotonin, 5-Hydroxytryptamine Receptor 4 (5HT4) (AID 2283294)
Method in brief: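 Compounds first screened in duplicate at 25 uM, actives followed up in concentration series. Binding measured as displacement of specific radioligand from guinea pig striatal membranes, 1 h, filter-based scintillation read-out versus DMSO baseline.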

[11] = target: rat Serotonin, 5-Hydroxytryptamine Receptor (5HT), Non-Selective Binding, Htr1a (gene 24473) (UniProt P19327); assay: NVS_GPCR_r5HT_NonSelective: NovaScreen (NVS) G Protein-Coupled Receptor Assay for rat Serotonin, 5-Hydroxytryptamine Receptor (5HT), Non-Selective Binding (AID 2283295)
Method in brief: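 Rat cortex membrane preparation incubated 1 h with radioligand and test chemical; bound radioactivity counted after filtration. Screening began in duplicate at 25 uM with concentration-series follow-up; fitting relative to DMSO.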

[12] = target: rat Adrenergic, Alpha 1A Receptor (Adra1A), Adra1a (gene 29412) (UniProt P43140); assay: NVS_GPCR_rAdra1A: NovaScreen (NVS) G Protein-Coupled Receptor Assay for rat Adrenergic, Alpha 1A Receptor (Adra1A) (AID 2283296)
Method in brief: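 Filter radiodetection after 1 h competitive binding on CEC-pretreated rat cortical membranes. Duplicate single-point screening at 25 uM; active chemicals retested across concentration series.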

[13] = system: rat Adrenergic, Alpha 1B Receptor (Adra1B), gene 24173; assay: NVS_GPCR_rAdra1B: NovaScreen (NVS) G Protein-Coupled Receptor Assay for rat Adrenergic, Alpha 1B Receptor (Adra1B) (AID 2283297)
Method in brief: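 Filter-binding radioligand competition on membranes from rat liver, read after 1 h by scintillation counting. Single-concentration duplicate screen at 25 uM, followed by concentration-response on actives, normalised to DMSO.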

[14] = target: rat Adrenergic Receptor, Beta (Adrb), Non-selective Binding, Adrb1 (gene 24925) (UniProt P18090); assay: NVS_GPCR_rAdrb_NonSelective: NovaScreen (NVS) G Protein-Coupled Receptor Assay for rat Adrenergic Receptor, Beta (Adrb), Non-selective Binding (AID 2283298)
Method in brief: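 Rat cortical membranes incubated 1 h with beta-adrenergic radioligand and test chemical; bound ligand measured by filtration and scintillation counting. Screen at 25 uM duplicate, then concentration series with 50 uM maximum; loss of signal versus DMSO.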

[15] = target: rat Adrenergic Receptor, Alpha 2 (Adra2), Non-selective Binding, Adra2a (gene 25083) (UniProt P22909); assay: NVS_GPCR_rAdra2_NonSelective: NovaScreen (NVS) G Protein-Coupled Receptor Assay for rat Adrenergic Receptor, Alpha 2 (Adra2), Non-selective Binding (AID 2283299)
Method in brief: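 Filter-based scintillation counting of radioligand binding to rat cortical membrane receptors, measured 1.25 hours post-dosing; loss of signal versus DMSO indicates displacement. Initial single-concentration duplicate at 25 uM, then concentration series.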

[16] = target: rat Corticotropin Releasing Factor Receptor (CRF), Crhr1 (gene 58959) (UniProt P35353); assay: NVS_GPCR_rCRF: NovaScreen (NVS) G Protein-Coupled Receptor Assay for rat Corticotropin Releasing Factor Receptor (CRF) (AID 2283300)
Method in brief: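 Single-concentration (25 uM, duplicate) radioligand binding on rat cortical membrane preparations, counted by scintillation after 2 h. Activity scored as signal loss relative to DMSO negative control.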

[17] = target: rat Histamine Receptor (H3), Hrh3 (gene 85268) (UniProt Q9QYN8); assay: NVS_GPCR_rH3: NovaScreen (NVS) G Protein-Coupled Receptor Assay for rat Histamine Receptor (H3) (AID 2283303)
Method in brief: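 Filter-binding radioligand competition on rat forebrain membranes, 1 h incubation; compounds screened at 25 µM in duplicate and followed in concentration series to 50 µM, loss of bound signal vs DMSO.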

[18] = target: Metabotropic glutamate receptor 1 (Rattus norvegicus) (UniProt P23385); assay: NVS_GPCR_rmMGluR1: NovaScreen (NVS) G Protein-Coupled Receptor Assay for rat Glutamate Metabotropic Receptor 1 (MGluR1) (AID 2283305)
Method in brief: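 Binding to native receptor from rat cerebellum extract, measured as displacement of a radioligand (scintillation counting, filter separation) after 1 hour. Compounds tested at 25 uM in duplicate, then titrated to a 50 uM maximum.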

[19] = system: 5-hydroxytryptamine receptor 2C (pig); assay: NVS_GPCR_p5HT2C: NovaScreen (NVS) G Protein-Coupled Receptor Assay for pig Serotonin, 5-Hydroxytryptamine Receptor 2C (5HT2C) (AID 2283288)
Method in brief: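 Radioligand displacement on membranes from pig choroid plexus, detected by filter scintillation counting after 1 h. Tested first at a single 25 uM in duplicate, then in concentration-response for actives; DMSO served as baseline.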

[20] = target: rat Gamma-Aminobutyric Acid Type B Receptor (GABBR), Gabbr1 (gene 81657) (UniProt Q9Z0U4); assay: NVS_GPCR_rGABBR: NovaScreen (NVS) G Protein-Coupled Receptor Assay for rat Gamma-Aminobutyric Acid Type B Receptor (GABBR) (AID 2283301)
Method in brief: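 Rat cortical membrane preparation, competitive radioligand binding for 1 h with filtration and scintillation readout. Actives from duplicate single-point 25 uM screening proceeded to concentration series with 50 uM top concentration.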

Measured: AC50

Chain of human Opioid Receptor Mu (Opiate Mu), OPRM1 (gene 4988) (P35372 whole entry, looked up): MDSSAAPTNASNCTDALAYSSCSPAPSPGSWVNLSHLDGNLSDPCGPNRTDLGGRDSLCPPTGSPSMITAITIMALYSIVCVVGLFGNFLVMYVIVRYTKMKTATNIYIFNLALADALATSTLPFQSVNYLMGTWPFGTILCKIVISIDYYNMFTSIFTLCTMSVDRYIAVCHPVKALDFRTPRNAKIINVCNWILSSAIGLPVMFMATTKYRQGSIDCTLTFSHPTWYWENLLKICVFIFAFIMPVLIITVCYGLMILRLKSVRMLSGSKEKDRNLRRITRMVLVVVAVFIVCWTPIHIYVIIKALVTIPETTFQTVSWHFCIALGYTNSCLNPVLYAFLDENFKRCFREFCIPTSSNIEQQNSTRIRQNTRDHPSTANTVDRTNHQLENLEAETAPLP
Chain of rat Serotonin, 5-Hydroxytryptamine Receptor (5HT), Non-Selective Binding, Htr1a (gene 24473) (P19327 whole entry, looked up): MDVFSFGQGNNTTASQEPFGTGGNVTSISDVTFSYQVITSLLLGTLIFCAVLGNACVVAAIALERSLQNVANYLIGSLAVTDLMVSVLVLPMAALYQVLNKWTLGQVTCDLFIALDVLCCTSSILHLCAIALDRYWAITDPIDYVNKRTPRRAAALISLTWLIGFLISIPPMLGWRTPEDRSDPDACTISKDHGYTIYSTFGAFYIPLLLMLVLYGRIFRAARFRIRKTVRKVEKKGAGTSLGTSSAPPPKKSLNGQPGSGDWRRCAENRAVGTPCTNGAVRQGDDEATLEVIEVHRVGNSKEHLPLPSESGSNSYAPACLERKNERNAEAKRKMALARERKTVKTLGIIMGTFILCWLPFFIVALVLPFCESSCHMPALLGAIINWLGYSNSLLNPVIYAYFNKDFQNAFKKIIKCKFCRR
Chain of rat Serotonin, 5-Hydroxytryptamine Receptor 1 (5HT1), Non-Selective Binding, Htr1a (gene 24473) (P19327 whole entry, looked up): as above
Chain of human Thromboxane A2 Receptor (TXA2), TBXA2R (gene 6915) (P21731 whole entry, looked up): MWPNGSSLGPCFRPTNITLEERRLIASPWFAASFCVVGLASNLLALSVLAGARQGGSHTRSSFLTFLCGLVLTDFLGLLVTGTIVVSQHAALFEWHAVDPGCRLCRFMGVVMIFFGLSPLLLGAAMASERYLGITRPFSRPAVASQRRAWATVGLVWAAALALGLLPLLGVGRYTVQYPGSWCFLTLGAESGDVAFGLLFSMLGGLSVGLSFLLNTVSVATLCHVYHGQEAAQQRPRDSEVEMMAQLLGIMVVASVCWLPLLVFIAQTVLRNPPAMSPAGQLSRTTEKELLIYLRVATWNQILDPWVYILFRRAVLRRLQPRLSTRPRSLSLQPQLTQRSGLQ
Chain of rat Adrenergic, Alpha 1, Non-selective Receptor (Adra1), Adra1a (gene 29412) (P43140 whole entry, looked up): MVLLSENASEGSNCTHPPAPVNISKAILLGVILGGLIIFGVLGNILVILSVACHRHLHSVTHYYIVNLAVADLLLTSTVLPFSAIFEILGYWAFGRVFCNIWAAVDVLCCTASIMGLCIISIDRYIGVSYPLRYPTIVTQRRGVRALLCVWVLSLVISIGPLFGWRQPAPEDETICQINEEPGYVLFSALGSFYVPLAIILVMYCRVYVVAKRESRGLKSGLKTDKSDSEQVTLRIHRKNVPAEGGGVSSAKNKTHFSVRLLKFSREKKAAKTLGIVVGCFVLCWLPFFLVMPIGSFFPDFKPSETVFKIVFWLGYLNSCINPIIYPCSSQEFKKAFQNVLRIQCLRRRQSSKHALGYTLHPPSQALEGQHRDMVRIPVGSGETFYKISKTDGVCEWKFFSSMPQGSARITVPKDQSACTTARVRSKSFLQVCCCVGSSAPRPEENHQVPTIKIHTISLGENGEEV
Chain of rat Adrenergic Receptor, Alpha 2 (Adra2), Non-selective Binding, Adra2a (gene 25083) (P22909 whole entry, looked up): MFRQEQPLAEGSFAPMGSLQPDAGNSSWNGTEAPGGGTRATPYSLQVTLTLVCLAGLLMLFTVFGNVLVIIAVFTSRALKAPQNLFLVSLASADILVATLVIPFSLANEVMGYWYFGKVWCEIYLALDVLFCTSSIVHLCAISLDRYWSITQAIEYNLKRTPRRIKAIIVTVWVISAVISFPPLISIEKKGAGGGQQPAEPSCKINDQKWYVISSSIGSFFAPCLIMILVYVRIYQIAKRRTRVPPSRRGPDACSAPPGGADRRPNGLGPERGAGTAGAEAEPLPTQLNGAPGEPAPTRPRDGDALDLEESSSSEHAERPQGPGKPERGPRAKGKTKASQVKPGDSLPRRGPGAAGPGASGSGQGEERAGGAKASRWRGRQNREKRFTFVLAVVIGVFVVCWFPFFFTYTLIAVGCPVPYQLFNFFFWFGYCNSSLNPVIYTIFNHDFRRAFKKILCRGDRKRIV
Chain of rat Histamine Receptor (H3), Hrh3 (gene 85268) (Q9QYN8 whole entry, looked up): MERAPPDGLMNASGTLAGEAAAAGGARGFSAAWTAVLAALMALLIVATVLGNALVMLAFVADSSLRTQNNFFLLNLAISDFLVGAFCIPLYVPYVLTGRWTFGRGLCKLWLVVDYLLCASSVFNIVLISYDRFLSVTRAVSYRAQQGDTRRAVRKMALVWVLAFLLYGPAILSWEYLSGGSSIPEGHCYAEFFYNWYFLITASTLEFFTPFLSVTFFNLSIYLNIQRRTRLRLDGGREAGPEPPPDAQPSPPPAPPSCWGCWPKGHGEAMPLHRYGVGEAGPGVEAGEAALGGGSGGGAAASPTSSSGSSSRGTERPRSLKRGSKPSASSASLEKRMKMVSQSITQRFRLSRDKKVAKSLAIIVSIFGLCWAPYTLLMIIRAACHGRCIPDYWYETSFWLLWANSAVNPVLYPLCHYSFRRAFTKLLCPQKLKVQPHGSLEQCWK
Chain of human Orphanin, Opioid Related Nociceptin Receptor 1 (ORL1), OPRL1 (gene 4987) (P41146 whole entry, looked up): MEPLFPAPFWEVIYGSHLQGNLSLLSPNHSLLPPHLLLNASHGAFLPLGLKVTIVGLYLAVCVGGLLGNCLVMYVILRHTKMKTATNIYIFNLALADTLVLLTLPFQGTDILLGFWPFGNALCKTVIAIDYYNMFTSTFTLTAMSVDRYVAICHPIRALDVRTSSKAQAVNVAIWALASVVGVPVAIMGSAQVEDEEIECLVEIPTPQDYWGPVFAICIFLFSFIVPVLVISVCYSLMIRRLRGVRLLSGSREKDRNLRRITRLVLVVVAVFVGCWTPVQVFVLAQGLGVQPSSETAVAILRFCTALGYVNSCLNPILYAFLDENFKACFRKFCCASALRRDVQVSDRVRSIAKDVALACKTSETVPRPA
Chain of guinea pig Bradykinin Receptor B2 (BK2), BDKRB2 (gene 100135486) (O70526 whole entry, looked up): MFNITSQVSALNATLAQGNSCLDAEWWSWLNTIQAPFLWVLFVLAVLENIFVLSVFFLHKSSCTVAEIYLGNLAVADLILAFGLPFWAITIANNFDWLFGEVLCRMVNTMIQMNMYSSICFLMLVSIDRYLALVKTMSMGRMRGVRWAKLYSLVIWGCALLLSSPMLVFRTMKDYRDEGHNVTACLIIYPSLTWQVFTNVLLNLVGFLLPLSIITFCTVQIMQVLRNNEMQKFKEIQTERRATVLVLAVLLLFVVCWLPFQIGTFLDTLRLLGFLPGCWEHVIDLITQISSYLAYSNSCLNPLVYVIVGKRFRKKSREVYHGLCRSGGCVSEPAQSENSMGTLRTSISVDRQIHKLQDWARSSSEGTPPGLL
Chain of rat Adrenergic, Alpha 1A Receptor (Adra1A), Adra1a (gene 29412) (P43140 whole entry, looked up): as the sequence (P43140 whole entry, looked up) above
Chain of guinea pig Serotonin, 5-Hydroxytryptamine Receptor 4 (5HT4), HTR4 (gene 100135548) (O70528 whole entry, looked up): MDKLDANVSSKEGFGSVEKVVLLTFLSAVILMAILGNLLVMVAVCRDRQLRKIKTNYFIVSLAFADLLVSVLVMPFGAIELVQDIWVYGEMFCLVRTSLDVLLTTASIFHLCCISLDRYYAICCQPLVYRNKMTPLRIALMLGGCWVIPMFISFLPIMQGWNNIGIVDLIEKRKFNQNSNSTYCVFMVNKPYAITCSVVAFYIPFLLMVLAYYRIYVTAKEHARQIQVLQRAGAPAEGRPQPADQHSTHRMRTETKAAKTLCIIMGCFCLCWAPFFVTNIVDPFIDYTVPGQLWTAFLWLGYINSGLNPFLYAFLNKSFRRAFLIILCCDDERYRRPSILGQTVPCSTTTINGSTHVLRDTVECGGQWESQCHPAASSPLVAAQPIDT

N#CCc1ccc(Cl)cc1
inactive: [1]

CC(C)(C)c1cc(O)ccc1O
inactive: [2]

CCNc1nc(NC(C)(C)C)nc(SC)n1
inactive: [1]

COc1cc(-c2ccc(N)c(OC)c2)ccc1N
inactive: [4]
active: [3] 11.8 µM and 12.6 µM

O=C(Nc1ccc2[nH]ccc2c1)c1cc2cc(F)ccc2n1Cc1cccc(F)c1
inactive: [2] | [5]

Nc1ncc([N+](=O)[O-])s1
active: [2] 17600 nM

C=C(C)C(=O)[O][Sn]([CH2]CCC)([CH2]CCC)[CH2]CCC
active: [1] 5.96 µM | [6] 1.39 µM | [7] 281 nM | [3] 18 µM | [8] 6.61 µM | [4] 6.86 µM | [2] 653 nM | [5] 12 µM | [9] 2.88 µM | [10] 2.78 µM | [11] 13.8 µM | [12] 13 µM | [13] 4.59 µM | [14] 20.5 µM | [15] 3.25 µM | [17] 25 µM | [18] 4.13 µM
inactive: [16]

CCC(=O)C(CC(C)N(C)C)(c1ccccc1)c1ccccc1 (centres undefined)
inactive: [3]
active: [19] 1.91 µM | [4] 18.1 µM | [11] 7.26 µM | [15] 12 µM

O=C(OC1CCCCC1)c1ccccc1C(=O)OC1CCCCC1
inactive: [2]

CC(=O)[O][Hg][c]1ccccc1
active: [1] 5.62 µM | [6] 0.473 µM | [7] 1650 nM | [3] 16.4 µM | [8] 38.4 µM | [4] 18.8 µM | [2] 90.8 nM | [9] 25 µM | [10] 14.2 µM | [11] 19.8 µM | [12] 25 µM | [13] 3.43 µM | [15] 3.96 µM | [20] 38.5 µM | [17] 40.2 µM | [18] 10.8 µM

COP(=S)(OC)Oc1ccc(Sc2ccc(OP(=S)(OC)OC)cc2)cc1
active: [1] 25 µM
